This is part of a sample that, as a whole, favours compounds with a hit. Of some 83,000 tested, about 20% had one in any assay.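 48-hour exposure, single concentration, 96-well plates; percent growth endpoint where 0 means no net growth. Active: below 10.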 Values without a mark were called inactive. Active and inactive are the calls of the source.
How the values were obtained:
Experiment in all cases: NCI-60 one-dose screen, 48 h (100 = growth as untreated, 0 = no growth, -100 = all killed)
Conditions in all cases: 10 µM unless noted
HCT-15 colon = tested on: HCT-15 colon
HT29 colon = tested on: HT29 colon
SNB-75 CNS = tested on: SNB-75 CNS
SNB-19 CNS = tested on: SNB-19 CNS
U251 CNS = tested on: U251 CNS
PC-3 prostate = tested on: PC-3 prostate
SK-MEL-5 melanoma = tested on: SK-MEL-5 melanoma
UACC-62 melanoma = tested on: UACC-62 melanoma
LOX IMVI melanoma = tested on: LOX IMVI melanoma
SK-MEL-28 melanoma = tested on: SK-MEL-28 melanoma

SMILES | growth (HCT-15 colon) | growth (HT29 colon) | growth (SNB-75 CNS) | growth (SNB-19 CNS) | growth (U251 CNS) | growth (PC-3 prostate) | growth (SK-MEL-5 melanoma) | growth (UACC-62 melanoma) | growth (LOX IMVI melanoma) | growth (SK-MEL-28 melanoma)
Cc1ccc(/C=C2\COc3ccc(O)cc3C2=O)cc1 | 70.8% | 57.7% | 84.6% | 87.5% | 69.9% | 86% | 97.7% | 86.1% | 57% | 103%
COc1ccc(OC)c(Nc2nnc(-c3ccc(O)c(OC)c3)o2)c1 | 46.5% | 99% | 15.2% | 70% | 65.1% | 74.8% | 71.6% | 96.7% | 43.3% | 108%
COc1cccc(CNc2ccc3ncnc(Nc4ccc(F)c(Cl)c4)c3c2)c1 | 53.2% | 88.3% | 79.3% | 69% | 71.4% | 52.7% | 89.5% | 81.1% | 69.8% | 107%
COc1ccc(-c2noc(C(=O)O)c2-c2cc(OC)c(OC)c(OC)c2)cc1 | 30.4% | 4.82% (active) | -3.43% (active) | 31.6% | 24.6% | 26.3% | 13% | 24.2% | 35.2% | 65.3%
CC1CCN(S(=O)(=O)c2ccc(S(=O)(=O)N3CCCC(c4nc5c(nnn5Cc5cccc(Cl)c5)c(=O)[nH]4)C3)cc2)CC1 (stereo not given) | 36.1% | 17.1% | 21.6% | 67.6% | 45.1% | 47% | 24.1% | 40.2% | 42.4% | 62%
CCOC(=O)C1=C(c2ccccc2)N=C2SC=C(c3ccc(Cl)cc3)N2C1c1ccc(Cl)cc1 (stereo not given) | 77.6% | 83% | 84.7% | 82.8% | 80.9% | 41.3% | 54.7% | 66.4% | 88.3% | 95.8%
COCCOc1cc2ncnc(N3CCN(c4cc(S(C)(=O)=O)c(C)cc4Cl)CC3)c2cc1OCCOC | 95.7% | 94.4% | 98.8% | 96.8% | 85.3% | 81.5% | 77% | 94.2% | 93.5% | 107%
COc1ccc(-c2nc3cc(C(=O)NCc4ccccc4)ccc3n2C2CCCCC2)cc1 | 10% | 28.1% | 64.3% | 98.2% | 68.2% | 85.3% | 38.6% | 91% | 53.9% | 92.7%
O=C1/C(=C/c2cccc(F)c2)CN(C(=O)C(Cl)Cl)C/C1=C\c1cccc(F)c1 | -64.7% (active) | 1.62% (active) | -52.2% (active) | -88.2% (active) | -90.2% (active) | -77.8% (active) | -82.2% (active) | -83.5% (active) | -92.1% (active) | -80.3% (active)
CCCCCN1C(=O)/C(=c2\sc3n(c2=O)C2C(NN=3)N(CC)C(=O)N2CC)c2ccccc21 (stereo not given) | 1.05% (active) | -57.1% (active) | -51.5% (active) | -1.3% (active) | -83.4% (active) | -20.2% (active) | 16.8% | 10.7% | -43.5% (active) | 19.2%
N#CC(C#N)N=Nc1ccc(Br)cc1 | 16.8% | 20.9% | 94.2% | 96.3% | 83.4% | 19.1% | 77.9% | 37.4% | 60.1% | 43.8%
CC(C)c1ccc(C(=O)Nc2nc3ccc(O)c(CN(C)C)c3s2)cc1 | 20% | 23.8% | 107% | 97.9% | 69.1% | 83% | 74.4% | 66% | 28.1% | 96.1%
C/C(=N\O)c1ccc(Cl)cc1 | 112% | 108% | 89.6% | 104% | 103% | 86.3% | 108% | 95% | 105% | 122%
COc1cc2cc(NCc3cccc(Cl)c3)nc(C)c2cc1OC | 48.2% | 3.17% (active) | 65.9% | 48.8% | 31.1% | 50.1% | 43.4% | 14.4% | 0.852% (active) | 33.3%
COc1cc(OC)c(/C=C/C(=O)c2c(OC)cccc2OC)c(OC)c1 | 15.7% | 0.507% (active) | 10.6% | 19.3% | 5.71% (active) | 11.6% | 1.1% (active) | -20.6% (active) | -4.2% (active) | 13.2%
Cc1cc(C)c2c(c1)N(C)c1ncnc(-n3cnc4cc(C)ccc43)c1CC2C (stereo not given) | 23.4% | 0.933% (active) | 29.1% | 35.7% | 14.6% | 20.9% | 8.49% (active) | 30.7% | 46.5% | 62.9%
CC(=O)Oc1ccc(/C(=C(\C)c2ccc(Cl)cc2)c2ccc(OCCN3CCCCC3)cc2)cc1 | -16.3% (active) | -25.9% (active) | 41.7% | 42.2% | 18.3% | 28.1% | 37.1% | 42.8% | -65% (active) | -48.5% (active)
COc1ccc(-c2cc(-c3cc(OC)c(OC)c(OC)c3)c(C#N)c(=O)n2CCCCC(=O)NO)cc1 | 38.4% | 77.9% | 25.5% | 77.5% | 61.3% | 61% | 57.7% | 60.7% | 9.19% (active) | 76.8%
C#CCOc1cccc(Nc2ncnc3ccc(NC(=O)C=C)cc23)c1 | 42.9% | 30.7% | 26.6% | 48.2% | 45.6% | 48.5% | 65.7% | 51% | 41.1% | 77.8%
CCOC(=O)C#Cc1c(C(=O)OCC)nnn1Cc1ccc([N+](=O)[O-])cc1 | -20% (active) | 7.68% (active) | 65.3% | 87.9% | 96.5% | 72.7% | 93.2% | 76% | -0.0172% (active) | 87%
Cc1ccc(NC(=O)c2sc3nc(C)c(Br)c(C)c3c2N)cc1 | 93.4% | 87.4% | 20.9% | 66.3% | 50.8% | 53.7% | 73.1% | 67.2% | 62.1% | 75.4%
O=C1C(=O)N(Cc2ccc(-c3ccccc3)cc2)c2ccc(OC(F)(F)F)cc21 | 10.3% | 9.07% (active) | 39.3% | 43.2% | 20.9% | 17.4% | 92.2% | 62.3% | 20.1% | 82.7%
CCOC(=O)C1=C(N)Oc2c(sc3c(F)cccc23)C1c1ccc(O)cc1 (stereo not given) | 24.2% | 30.7% | 31.3% | 48.9% | 37.9% | 26% | 18% | 26.3% | 36.4% | 46%
CC(C)=CCCC(C)c1ccc(C)c2c1OCN(CCCCCO)C2 (stereo not given) | 94% | 27.2% | 85.6% | 88.8% | 83.8% | 66.6% | 91.7% | 82.8% | 77.6% | 115%
Cc1c(O)cc(-c2cnc(Nc3ccccc3)s2)c(O)c1C | 92.2% | 109% | 104% | 106% | 100% | 76% | 93.4% | 78.1% | 78.3% | 104%
COc1ccc(Cc2cnc(NC(=O)c3cc(C)oc3C)s2)cc1 | 26.9% | 13.6% | -8.41% (active) | 38.7% | 35.8% | 39.3% | 25.8% | 27.1% | 39.9% | 54.3%
COc1cc(/C=C/C(=O)c2ccc(F)cc2)ccc1OCCCCOc1ccc(/C=C/C(=O)c2c(C)nc3ccccc3c2C)cc1OC | 96.5% | 100% | 97.1% | 110% | 83.3% | 93.2% | 62.4% | 73.1% | 90.2% | 122%

Reference: PubChem BioAssay (NCI)
